Our source for the outcome and AC50 values is PubChem BioAssay (EPA / NIEHS).

Activity calls are given as the source filed them. Rule for the calls: active = hit-call score of the fitted dose curve at least 0.9, where 1 is the maximum; inactive = score below 0.9.

A word on the AC50: it is the concentration at which the activity in the assay is half-maximal.

A short description of experiment [1]: ATG_GLI_CIS: Attagene CIS-FACTORIAL HepG2 Assay for human Zinc Finger Protein GLI1 (AID 2282945). The conditions noted are these: HepG2, Attagene cis-factorial reporter mRNA, GLI element; actives raise or lower the signal. The essentials: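 Transiently transfected HepG2 cells report endogenous transcription factor activity via cis-element-driven reporter units. After 24 h compound exposure, reporter mRNA was measured by RT-PCR with capillary electrophoresis; bidirectional fitting against DMSO baseline.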

Experiment [2] is described as follows: ATG_GRE_CIS: Attagene CIS-FACTORIAL HepG2 Assay for human Glucocorticoid Response Elements (GRE) (AID 2282947). The note with it: HepG2 GRE cis-reporter, Attagene multiplex mRNA; actives raise or lower the signal. The essentials:
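Read-out: fluorescent reporter-transcript fragments separated by capillary electrophoresis after RT-PCR. Transiently transfected HepG2 cells carrying cis-element-driven reporter units were dosed for 24 h; gain or loss of signal fitted against DMSO control.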

Experiment [3] can be described thus: ATG_ISRE_CIS: Attagene CIS-FACTORIAL HepG2 Assay for human Interferon Regulatory Factor 1 (IRF1) binding to an Interferon-Stimulated Response Element (ISRE) (AID 2282948). The note with it: HepG2 ISRE cis-reporter (Attagene), mRNA transcription readout; actives raise or lower the signal. The essentials: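 Multiplexed mRNA reporter readout in human liver HepG2 cells: cis-element-driven reporters transfected, compound added for 24 h, transcripts amplified, fluorescently labelled and sized by capillary electrophoresis; curve fitting bidirectional against DMSO.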

Experiment [4] can be described thus: ATG_M_32_CIS: Attagene CIS-FACTORIAL HepG2 Assay for M32 Transcription Factor (Internal Marker) (AID 2282949).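 Note: background control marker of the multiplexed CIS panel rather than a real target.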 The note with it: HepG2 Attagene cis-factorial M32 reporter, mRNA; actives raise or lower the signal. The essentials: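 Using DMSO as baseline, bidirectional curve fits were applied to reporter mRNA signals. These came from transiently transfected HepG2 cells exposed for 24 h, with RNA analysed by RT-PCR, FAM primer extension, HpaI digestion and CE.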

Experiment [5] can be described thus: ATG_M_06_CIS: Attagene CIS-FACTORIAL HepG2 Assay for M06 Transcription Factor (Internal Marker) (AID 2282950). The conditions noted are these: HepG2 Attagene CIS-FACTORIAL M06 internal marker reporter; actives raise or lower the signal. The method, boiled down: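 Terse: HepG2, transient MRTU transfection (FuGene 6), 24 h dosing; total RNA, oligo(dT) RT, PCR, FAM label, HpaI cut, capillary electrophoresis; bidirectional fit vs DMSO baseline; background-control endpoint.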

In experiment [6] the target is Hypoxia-inducible factor 1-alpha (Homo sapiens) (UniProt Q16665). As to the kind of experiment: ATG_HIF1a_CIS: Attagene CIS-FACTORIAL HepG2 Assay for human Hypoxia Inducible Factor 1 (HIF1A) (AID 2282951). The conditions noted are these: HepG2 Attagene cis-factorial HIF1a reporter transcription; actives raise or lower the signal. The essentials: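 After 24 h chemical exposure of reporter-transfected HepG2 cells, reporter cDNA was PCR-amplified, labelled by 6-FAM primer extension (2 min 95 C, 20 s 68 C, 10 min 72 C), HpaI-cut (2 h, 37 C) and analysed by CE.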
Sequence of Hypoxia-inducible factor 1-alpha (Homo sapiens) (Q16665 whole entry, looked up): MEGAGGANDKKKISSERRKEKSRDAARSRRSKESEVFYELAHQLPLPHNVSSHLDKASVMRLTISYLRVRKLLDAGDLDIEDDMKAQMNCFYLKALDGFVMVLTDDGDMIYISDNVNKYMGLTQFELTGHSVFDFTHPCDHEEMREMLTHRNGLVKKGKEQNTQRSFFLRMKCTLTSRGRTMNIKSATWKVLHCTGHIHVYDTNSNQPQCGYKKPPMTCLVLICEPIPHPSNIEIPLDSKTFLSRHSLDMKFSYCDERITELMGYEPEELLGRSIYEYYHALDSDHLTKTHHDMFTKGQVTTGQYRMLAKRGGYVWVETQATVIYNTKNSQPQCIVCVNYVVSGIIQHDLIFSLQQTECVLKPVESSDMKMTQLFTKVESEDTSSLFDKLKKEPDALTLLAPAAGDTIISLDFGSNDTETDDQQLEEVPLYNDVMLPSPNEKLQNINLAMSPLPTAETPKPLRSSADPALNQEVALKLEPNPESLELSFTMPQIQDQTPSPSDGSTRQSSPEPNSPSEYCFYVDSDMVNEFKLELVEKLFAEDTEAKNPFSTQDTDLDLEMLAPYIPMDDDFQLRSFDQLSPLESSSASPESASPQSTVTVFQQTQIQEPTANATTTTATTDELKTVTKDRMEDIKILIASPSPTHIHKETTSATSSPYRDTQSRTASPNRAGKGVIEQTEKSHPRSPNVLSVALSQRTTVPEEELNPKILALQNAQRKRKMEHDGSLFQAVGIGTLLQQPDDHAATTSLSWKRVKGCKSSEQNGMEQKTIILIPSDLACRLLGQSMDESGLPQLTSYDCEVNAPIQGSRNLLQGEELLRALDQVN

Experiment [7] has as its target Hepatocyte nuclear factor 6 (Homo sapiens) (UniProt Q9UBC0). The experiment is described as follows: ATG_HNF6_CIS: Attagene CIS-FACTORIAL HepG2 Assay for human Hepatocyte Nuclear Factor 6 (HNF6) (AID 2282952). The conditions noted are these: HepG2 Attagene cis-factorial HNF6 reporter transcription; actives raise or lower the signal. The essentials: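 Endogenous transcription factor activity in human HepG2 liver cells was captured through cis-regulated reporter constructs. After 24 h treatment, reporter mRNA was measured by RT-PCR with capillary electrophoresis, and activity was fitted in both directions relative to DMSO.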

In experiment [8] the target is Heat shock factor protein 1 (Homo sapiens) (UniProt Q00613). As to the kind of experiment: ATG_HSE_CIS: Attagene CIS-FACTORIAL HepG2 Assay for human Heat Shock Transcription Factor 1 (HSE) (AID 2282953). The note with it: HepG2 HSE cis-reporter, Attagene RNA transcription; actives raise or lower the signal. The method, boiled down: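 Read-out: fluorescence of reporter-specific RT-PCR fragments separated by capillary electrophoresis. HepG2 carrying transfected cis-element reporter units; 24 h dosing; activity fitted in both directions relative to DMSO baseline.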
Sequence of Heat shock factor protein 1 (Homo sapiens) (Q00613 whole entry, looked up, the tested form may be a part): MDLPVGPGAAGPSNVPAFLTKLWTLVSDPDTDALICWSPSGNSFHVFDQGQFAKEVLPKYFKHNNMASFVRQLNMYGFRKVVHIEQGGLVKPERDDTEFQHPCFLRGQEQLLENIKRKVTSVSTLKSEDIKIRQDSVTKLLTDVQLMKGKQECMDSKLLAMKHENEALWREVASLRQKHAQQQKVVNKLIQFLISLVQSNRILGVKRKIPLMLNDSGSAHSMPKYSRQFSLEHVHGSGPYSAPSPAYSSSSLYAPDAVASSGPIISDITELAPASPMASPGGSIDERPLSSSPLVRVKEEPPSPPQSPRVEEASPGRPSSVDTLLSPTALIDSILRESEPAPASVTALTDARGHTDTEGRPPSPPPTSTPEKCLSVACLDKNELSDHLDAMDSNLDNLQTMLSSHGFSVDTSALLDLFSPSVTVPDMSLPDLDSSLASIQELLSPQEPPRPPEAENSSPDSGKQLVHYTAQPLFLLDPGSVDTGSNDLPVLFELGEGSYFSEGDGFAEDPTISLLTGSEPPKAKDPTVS

The nature of experiment [9]: ATG_MRE_CIS: Attagene CIS-FACTORIAL HepG2 Assay for human Metal Responsive Element (MRE) (AID 2282954). The conditions noted are these: HepG2 MRE cis-reporter transcription, Attagene multiplex; actives raise or lower the signal. The essentials: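 RT-PCR/capillary electrophoresis readout of reporter mRNA, 24 h post-dosing, in HepG2 cells transfected with multiplexed cis-regulated reporter constructs. Gain or loss of signal fitted bidirectionally against DMSO baseline.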

Experiment [10] is described as follows: ATG_PBREM_CIS: Attagene CIS-FACTORIAL HepG2 Assay for human Phenobarbital-responsive Enhancer Module (PBREM) (AID 2282955). The note with it: HepG2 PBREM cis-reporter, Attagene multiplexed transcription; actives raise or lower the signal. The essentials:
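Measures endogenous factor action on a phenobarbital-responsive enhancer module. HepG2 transiently carrying cis reporters, 24 h treatment, mRNA read-out by RT-PCR plus capillary electrophoresis.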

For experiment [11], the target named is Paired box protein Pax-6 (Homo sapiens) (UniProt P26367). The experiment is described as follows: ATG_Pax6_CIS: Attagene CIS-FACTORIAL HepG2 Assay for human Paired Box 6 (PAX6) (AID 2282956). The note with it: HepG2 CIS-FACTORIAL PAX6 reporter transcription, RNA readout; actives raise or lower the signal. The essentials: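 Fluorescent RT-PCR products separated by capillary electrophoresis report PAX6-linked promoter mRNA in HepG2 cells 24 h post-dose. Curves fitted bidirectionally, DMSO as negative control.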
Sequence of Paired box protein Pax-6 (Homo sapiens) (P26367 whole entry, looked up): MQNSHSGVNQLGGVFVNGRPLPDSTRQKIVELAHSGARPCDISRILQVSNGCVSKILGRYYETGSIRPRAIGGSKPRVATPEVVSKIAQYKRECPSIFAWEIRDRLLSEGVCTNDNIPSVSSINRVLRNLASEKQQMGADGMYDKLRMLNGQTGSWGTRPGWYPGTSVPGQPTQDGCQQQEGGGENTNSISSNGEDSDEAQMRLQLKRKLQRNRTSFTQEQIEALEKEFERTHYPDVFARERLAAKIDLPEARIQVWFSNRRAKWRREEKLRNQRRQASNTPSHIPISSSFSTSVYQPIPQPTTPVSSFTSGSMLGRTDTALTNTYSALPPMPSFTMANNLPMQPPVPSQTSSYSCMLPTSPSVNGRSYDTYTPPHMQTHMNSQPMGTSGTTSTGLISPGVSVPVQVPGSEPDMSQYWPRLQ

The nature of experiment [12]: ATG_PXRE_CIS: Attagene CIS-FACTORIAL HepG2 Assay for human Pregnane X Receptor Element (PXRE) (AID 2282957). The note with it: HepG2 Attagene CIS-FACTORIAL PXRE reporter, mRNA; actives raise or lower the signal. The method, boiled down:
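Endogenous transcription factor activity in HepG2 was gauged through induction of reporter mRNA driven by a cis-regulating promoter element, sampled 24 h post-treatment. Activity was fitted in both directions against DMSO negative control.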

The nature of experiment [13]: ATG_PPRE_CIS: Attagene CIS-FACTORIAL HepG2 Assay for human Peroxisome Proliferator-activated Response Element (PPRE) (AID 2282958). The note with it: HepG2 PPRE cis-element reporter, Attagene transcription factor profiling; actives raise or lower the signal. The method, boiled down:
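PPRE activity in HepG2: transient cis-reporter transfection, 24 h compound incubation, reporter mRNA by RT-PCR and CE fluorescence; gain/loss fitted against DMSO.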

A short description of experiment [14]: ATG_RORE_CIS: Attagene CIS-FACTORIAL HepG2 Assay for human RAR-related Orphan Receptor Element (RORE) (AID 2282959). The conditions noted are these: HepG2 Attagene cis-factorial RORE reporter, mRNA; actives raise or lower the signal. The essentials: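 A 24-hour exposure of transfected HepG2 hepatoma cells precedes RNA isolation and reporter RT-PCR. Labeled products are digested with HpaI and resolved by capillary electrophoresis, with gain or loss of signal scored relative to DMSO.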

Experiment [15] in a line: ATG_Sox_CIS: Attagene CIS-FACTORIAL HepG2 Assay for human SRY-box transcription factor (SOX) (AID 2282960). The note with it: HepG2 Attagene cis-factorial SOX reporter, mRNA; actives raise or lower the signal. The essentials: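 HepG2, cis reporter units, 24 h exposure. Reporter mRNA: RT-PCR → FAM labelling → HpaI → CE fluorescence. Bidirectional fit vs DMSO.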
Experiment [16] concerns the target Transcription factor Sp1 (Homo sapiens) (UniProt P08047). As to the kind of experiment: ATG_Sp1_CIS: Attagene CIS-FACTORIAL HepG2 Assay for human Specificity Protein 1 (Sp1) (AID 2282961). The conditions noted are these: HepG2 Sp1 cis-reporter transcription, actives raise or lower the signal. The method, boiled down: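 Liver-derived HepG2 cells, cis-element reporter library, 24 h treatment; RNA isolated, cDNA amplified with reporter-specific primers, FAM-labeled fragments sized on capillary analyzer. DMSO baseline, bidirectional curve fit.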

Experiment [17] in a line: ATG_SREBP_CIS: Attagene CIS-FACTORIAL HepG2 Assay for human Sterol Regulatory Element Binding (SREBP) (AID 2282962). The conditions noted are these: HepG2 Attagene cis-factorial SREBP reporter, mRNA; actives raise or lower the signal. The method, boiled down:
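Endogenous factor activity is measured in HepG2 through multiplexed reporter units under cis-element control. Following a 24 h incubation, reporter transcripts are reverse-transcribed, PCR-amplified and sized by capillary electrophoresis; activity is fitted in both directions relative to DMSO.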

The target of experiment [18] is Signal transducer and activator of transcription 3 (Homo sapiens) (UniProt P40763). The experiment is described as follows: ATG_STAT3_CIS: Attagene CIS-FACTORIAL HepG2 Assay for human Signal Transducer and Activator of Transcription 3 (STAT3) (AID 2282963). The note with it: HepG2, Attagene cis-factorial STAT3 reporter transcription; actives raise or lower the signal. The essentials: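 Readout: fluorescent reporter mRNA fragments resolved by capillary electrophoresis. Setup: HepG2 transfected with MRTUs reporting endogenous transcription-factor activity, dosed 24 h. Gain or loss of signal fitted bidirectionally against DMSO control.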
Sequence of Signal transducer and activator of transcription 3 (Homo sapiens) (P40763 whole entry, looked up, the tested form may be a part): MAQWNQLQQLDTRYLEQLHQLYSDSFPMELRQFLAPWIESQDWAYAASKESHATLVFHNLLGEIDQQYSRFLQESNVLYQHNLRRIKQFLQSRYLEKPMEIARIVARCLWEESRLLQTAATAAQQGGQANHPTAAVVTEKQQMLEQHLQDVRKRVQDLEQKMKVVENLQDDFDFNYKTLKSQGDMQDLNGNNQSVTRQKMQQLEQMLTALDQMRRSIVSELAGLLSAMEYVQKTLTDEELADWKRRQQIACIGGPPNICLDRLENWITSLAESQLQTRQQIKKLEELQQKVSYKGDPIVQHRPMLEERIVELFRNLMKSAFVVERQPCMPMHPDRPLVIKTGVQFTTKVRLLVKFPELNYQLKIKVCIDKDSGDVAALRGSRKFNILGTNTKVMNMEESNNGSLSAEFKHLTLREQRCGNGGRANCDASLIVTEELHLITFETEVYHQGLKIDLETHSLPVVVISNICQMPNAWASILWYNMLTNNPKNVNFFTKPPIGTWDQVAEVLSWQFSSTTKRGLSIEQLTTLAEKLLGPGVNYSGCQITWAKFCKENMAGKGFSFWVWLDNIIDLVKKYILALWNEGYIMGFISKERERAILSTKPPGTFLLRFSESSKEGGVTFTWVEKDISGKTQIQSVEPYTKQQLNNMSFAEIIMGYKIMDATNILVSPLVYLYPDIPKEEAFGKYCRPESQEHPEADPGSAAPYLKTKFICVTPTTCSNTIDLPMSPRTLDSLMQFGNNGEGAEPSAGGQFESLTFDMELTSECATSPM

Experiment [19] is described as follows: ATG_TA_CIS: Attagene CIS-FACTORIAL HepG2 Assay for human TA Basal Promoter (AID 2282964). The conditions noted are these: HepG2 Attagene CIS-factorial TA basal promoter reporter; actives raise or lower the signal. The essentials:
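Transfected HepG2, 24 h compound exposure; RNA → RT-PCR → FAM primer extension → HpaI cut → CE fluorescence. Gain/loss-of-signal fitted against DMSO negative control. Background-control readout.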

Experiment [20] has as its target Bile acid receptor (Homo sapiens) (UniProt Q96RI1). The experiment is described as follows: ATG_IR1_CIS: Attagene CIS-FACTORIAL HepG2 Assay for human Nuclear Receptor Subfamily 1 Group H Member 4 (NR1H4), IR1 submotif (AID 2282946). The note with it: IR1 reporter transcription, actives raise or lower the signal. The essentials: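 Fluorescence of capillary-separated, HpaI-digested RT-PCR reporter products gave IR1-element mRNA induction in HepG2 cells 24 h after dosing. Endogenous transcription factors drove the cis-regulated reporters; activity was fitted bidirectionally against DMSO.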

Sequence of Hepatocyte nuclear factor 6 (Homo sapiens) (Q9UBC0 whole entry, looked up): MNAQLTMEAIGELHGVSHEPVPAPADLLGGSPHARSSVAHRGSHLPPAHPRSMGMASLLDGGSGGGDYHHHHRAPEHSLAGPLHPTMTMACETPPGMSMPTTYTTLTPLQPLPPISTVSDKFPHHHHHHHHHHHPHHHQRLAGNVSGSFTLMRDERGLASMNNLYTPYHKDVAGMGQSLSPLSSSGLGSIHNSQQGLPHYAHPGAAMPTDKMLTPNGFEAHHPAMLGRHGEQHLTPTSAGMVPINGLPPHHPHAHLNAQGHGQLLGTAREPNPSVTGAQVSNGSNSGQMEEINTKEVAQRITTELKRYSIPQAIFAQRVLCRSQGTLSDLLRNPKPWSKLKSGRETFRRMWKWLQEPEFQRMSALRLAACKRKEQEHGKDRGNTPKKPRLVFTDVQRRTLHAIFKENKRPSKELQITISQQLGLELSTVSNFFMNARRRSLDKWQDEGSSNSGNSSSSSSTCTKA
Sequence of Transcription factor Sp1 (Homo sapiens) (P08047 whole entry, looked up, the tested form may be a part): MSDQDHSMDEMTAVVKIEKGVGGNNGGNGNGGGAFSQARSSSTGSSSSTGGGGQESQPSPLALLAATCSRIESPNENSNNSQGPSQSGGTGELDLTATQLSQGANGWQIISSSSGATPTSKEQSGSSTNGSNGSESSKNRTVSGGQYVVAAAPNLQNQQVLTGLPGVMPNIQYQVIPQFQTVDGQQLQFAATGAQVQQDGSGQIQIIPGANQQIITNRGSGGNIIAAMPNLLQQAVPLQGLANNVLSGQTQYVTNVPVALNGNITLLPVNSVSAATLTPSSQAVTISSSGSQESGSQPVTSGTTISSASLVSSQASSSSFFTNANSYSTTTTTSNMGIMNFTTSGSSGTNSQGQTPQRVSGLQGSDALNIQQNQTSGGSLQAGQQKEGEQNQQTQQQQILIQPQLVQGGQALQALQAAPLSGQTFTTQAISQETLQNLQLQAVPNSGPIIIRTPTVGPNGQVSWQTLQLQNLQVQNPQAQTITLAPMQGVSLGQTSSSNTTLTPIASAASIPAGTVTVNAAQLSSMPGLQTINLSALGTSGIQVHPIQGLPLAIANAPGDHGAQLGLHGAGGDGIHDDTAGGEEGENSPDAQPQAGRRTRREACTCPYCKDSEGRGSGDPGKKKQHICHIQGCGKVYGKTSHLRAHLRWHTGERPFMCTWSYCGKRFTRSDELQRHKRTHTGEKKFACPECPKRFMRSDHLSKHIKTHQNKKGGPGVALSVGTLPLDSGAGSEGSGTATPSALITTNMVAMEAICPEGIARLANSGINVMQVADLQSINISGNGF
Sequence of Bile acid receptor (Homo sapiens) (Q96RI1 whole entry, looked up): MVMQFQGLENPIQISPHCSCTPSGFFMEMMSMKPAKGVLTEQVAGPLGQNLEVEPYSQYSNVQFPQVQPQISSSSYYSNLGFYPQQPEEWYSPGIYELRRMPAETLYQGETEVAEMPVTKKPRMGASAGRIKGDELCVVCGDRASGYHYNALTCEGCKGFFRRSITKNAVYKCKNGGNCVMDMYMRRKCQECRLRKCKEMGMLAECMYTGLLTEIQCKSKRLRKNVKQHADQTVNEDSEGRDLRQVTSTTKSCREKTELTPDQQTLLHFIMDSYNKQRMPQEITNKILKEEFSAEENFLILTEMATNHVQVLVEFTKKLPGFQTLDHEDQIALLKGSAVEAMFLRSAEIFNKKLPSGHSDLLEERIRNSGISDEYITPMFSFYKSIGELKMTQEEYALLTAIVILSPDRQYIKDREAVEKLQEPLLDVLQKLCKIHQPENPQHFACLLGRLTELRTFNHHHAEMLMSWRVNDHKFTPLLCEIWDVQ

With `CCCCCCOC(=O)c1ccccc1O`, the result in experiment [1], in experiment [2], in experiment [3], in experiment [4], in experiment [5] and in experiment [6] was inactive. For the same compound, the result in [7], in experiment [8], in experiment [9], in experiment [10], in experiment [11] and in experiment [13] was inactive. Moreover, the call in experiment [14], in [15], in [16], in experiment [17], in experiment [18] and in experiment [19] was inactive. In [12], the AC50 is 62.5 µM (active).

Consider `CC(C)(C)c1ccc(OC2CCCCC2O)cc1` (configuration not stated), for which the compound was called inactive in experiment [1], in [20], in experiment [2], in experiment [3], in experiment [4] and in [5]. The compound was called inactive in experiment [6], in experiment [7], in [8], in [9], in experiment [11] and in experiment [13]. The compound was classed as inactive in [14], in experiment [15], in experiment [16], in [18] and in [19]. The AC50 in [10] was 26.1 µM (active); in experiment [17], 26.5 µM (active).

Turning to `CC(CCl)OP(=O)(OC(C)CCl)OC(C)CCl` (configuration not stated), the outcome in [1], in experiment [20], in experiment [2], in [3], in experiment [4] and in experiment [5] was inactive. The call in experiment [6], in [7], in experiment [8], in experiment [9], in experiment [10] and in experiment [11] was inactive. Further, the outcome in [13], in experiment [14], in experiment [15], in [16], in experiment [17] and in experiment [18] was inactive. Also, in [19], the call was inactive.
